Measurements reported in PubChem BioAssay AID1851 (National Center for Advancing Translational Sciences (NCATS), 2009).
Where “and” joins values, the source holds several entries; their conditions need not be identical. Identical values can stand only once. The whole screen tested about 16,000 compounds, of which about 5,800 (36%) were called active. About 23% were inconclusive and are not listed. Calls come from the whole dose curve; as a rule, active = well fitted curve in the direction sought with a large enough effect; inconclusive = small, poorly fitted or top-dose-only effect, or effect the other way; inactive = no such curve, though single readings can be large or run the other way. This is one part of the list.

target: Cytochrome P450 2C19 (Homo sapiens) (UniProt P33261); test: Cytochrome panel assay with activity outcomes; conditions: recombinant CYP, pro-luciferin dealkylation, luminescence, p450-cyp2c19; series mostly up to 57.1 µM
Sequence (P33261 whole entry, looked up): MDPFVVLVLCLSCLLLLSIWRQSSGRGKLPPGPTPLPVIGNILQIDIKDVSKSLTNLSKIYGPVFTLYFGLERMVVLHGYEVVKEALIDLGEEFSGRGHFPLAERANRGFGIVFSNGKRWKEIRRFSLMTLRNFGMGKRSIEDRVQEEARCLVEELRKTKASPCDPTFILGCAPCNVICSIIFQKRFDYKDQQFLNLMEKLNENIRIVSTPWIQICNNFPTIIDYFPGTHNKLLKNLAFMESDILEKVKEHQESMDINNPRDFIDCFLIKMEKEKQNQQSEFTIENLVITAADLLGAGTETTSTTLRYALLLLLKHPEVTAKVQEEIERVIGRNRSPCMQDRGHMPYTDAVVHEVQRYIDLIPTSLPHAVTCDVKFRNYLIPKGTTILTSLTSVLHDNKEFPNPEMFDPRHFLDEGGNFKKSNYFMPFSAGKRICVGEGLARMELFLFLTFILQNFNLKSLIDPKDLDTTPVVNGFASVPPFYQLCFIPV
% is set by controls: 0 for no effect and ±100 for the full control effect.

SMILES	AC50	activity, negative = inhibition
Cc1cc(C)c(C)c(S(=O)(=O)ON2C(=O)c3ccccc3C2=O)c1C	3.16 µM (active)	–
O=c1c2ccccc2ncn1CCCSc1ccccc1	1.41 µM (active)	–
c1ccc2c(N3CCOCC3)nc(-c3ccoc3)nc2c1	inactive	–
CC(C)NC(=O)N1CCC2(CC1)CCN(C(=O)c1cc(C(F)(F)F)cc(C(F)(F)F)c1)CC2	inactive	–
CCCOc1ccc(Cn2c(C)nc([N+](=O)[O-])c2SCC(O)COC)cc1[N+](=O)[O-] (stereo not drawn)	2.82 µM (active)	–
CCc1cc2cc(C)c(C)cc2nc1SCC(=O)NNC(=O)c1ccco1	inactive	–
CCCC(=O)Nc1ccc(C(=O)Nc2cc(C(F)(F)F)ccc2Cl)cc1	20 µM (active)	–
CCCN1C(=O)C2(/C(=C(\O)c3ccc4c(c3)OCCO4)C(=O)C(=O)N2CCCOC)c2ccccc21 (stereo not drawn)	inactive	–
O=C(Cc1ccc(Cl)cc1)N1CCN(C(=O)c2ccco2)CC1	7.94 µM (active)	–
CC[C@@H]1OC(=O)[C@H](C)[C@H](O[C@@H]2C[C@](C)(OC)[C@H](O)[C@H](C)O2)[C@H](C)[C@H](O[C@@H]2O[C@@H](C)C[C@@H](N(C)C)[C@@H]2O)[C@](C)(O)C[C@H](C)[C@@H]2N[C@H](COCCOC)O[C@H]([C@@H]2C)[C@]1(C)O	inactive	–
O=C1[C@@H]2[C@H]3[C@H](O)[C@H](O)C/C(=N/OCc4ccccc4)[C@H]3CC[C@H]2C(=O)N1c1ccc(F)cc1F	–	-4.38% [at 11.4 µM] (inactive)
Nc1ccccc1C#Cc1ccccc1	10 µM (active) and 5.01 µM (active)	–
CC(C)(C)NC(=O)CN(Cc1cccs1)C(=O)CCC(=O)Nc1nccs1	7.94 µM (active)	–
COc1ccc(C(=O)NNC(=S)NC(=O)c2ccco2)cc1	inactive	–
C/C(=N\NC(=O)c1ccncc1)c1ccc2ccccc2c1O	0.501 µM (active)	–
Cc1ccc(C(=O)NNC(=O)CSc2nnc3c(n2)[nH]c2ccc(F)cc23)cc1	inactive	–
CN(C)Cc1ccccc1-c1cncnc1NC1CC1	inactive	–
O=C(Nc1nccs1)C1Cc2ccccc2CN1S(=O)(=O)c1ccc(F)cc1 (stereo not drawn)	0.891 µM (active)	–
CCN(CC)S(=O)(=O)c1ccc(C(=O)NC2=C(C(=O)OC)SCC2)cc1	8.91 µM (active)	–
c1ccn(-c2ccc(N3CCOCC3)cc2)c1	inactive	–

SMILES	AC50	activity, negative = inhibition
Cc1ccc2[nH]c3c(c2c1)CN(C(=O)CN1c2ccc(F)cc2CCC1C)CC3 (stereo not drawn)	3.55 µM (active)	–
CC(=O)NCCNc1ccnc(-c2ccccc2C(F)(F)F)n1	inactive	–
Nc1nc(Cl)nc2c1ncn2[C@@H]1O[C@@H](CO)[C@@H](O)[C@H]1O	inactive	–
Cc1nc(NC(=O)c2ccco2)sc1-c1csc(Nc2ccc(Cl)cc2Cl)n1	0.355 µM (active)	–
O=C(O)CCCC[C@H]1CCSS1	inactive	–
CN(C)CC[C@H](c1ccc(Cl)cc1)c1ccccn1	inactive	–
CCC1CCCCN1Cc1cc(OC)c(O)c([N+](=O)[O-])c1 (stereo not drawn)	inactive	–
COc1cc2c(cc1OC)C(C(=O)Nc1cccc(C)n1)C(c1cccnc1)N(C)C2=O (stereo not drawn)	0.251 µM (active)	–
COCCNc1nc(-c2ccccc2C(F)(F)F)nc2ccccc12	20 µM (active)	–
CC(=O)N=c1sc(S(N)(=O)=O)nn1C	inactive	–
O=C(CSCc1ccccc1Cl)NNC(=O)c1ccccc1	5.01 µM (active)	–
COc1cccc(Cn2c(=O)c(-c3cccc(C#N)c3)nc3cnc(OC)nc32)c1	10 µM (active)	–
CCOc1ccc(OCc2ccc(C(=O)NCc3cccnc3)o2)cc1	22.4 µM (active)	–
NC(=O)CSc1nc2sc(-c3ccccc3)cc2c(=O)n1N	15.8 µM (active)	–
c1csc(CNc2ccnc(-c3ccc4c(c3)OCO4)n2)c1	5.01 µM (active)	–
O=C1CCCC2=C1C(c1ccc(OS(=O)(=O)c3ccc(Cl)cc3)cc1)C1=C(CCCC1=O)O2	3.98 µM (active)	–
CCc1cc2c(nc1CC)CCN(CC/C(C)=N/OC[C@@H](O)COCc1ccco1)C2	–	-17.2% [at 11.4 µM] (inactive)
COc1ccc(-c2cc(C(=O)Nc3nc4c(C)cccc4s3)c3ccccc3n2)cc1OC	2.51 µM (active)	–
CC(=O)Oc1cc(C(C)C)c(OCCN(C)C)cc1C	inactive	–
Cc1ccc(C)n1N1C(=O)/C(=C\c2ccc(Cl)cc2)SC1=S	7.94 µM (active)	–

SMILES	AC50	activity, negative = inhibition
CCN1C(=O)c2cccc3c(NC(=O)c4cccc(N5C(=O)CCC5=O)c4)ccc1c23	inactive	–
CCOC(=O)c1c(C)c(C)n2c1NC(=O)C2	–	1.54% [at 11.4 µM] (inactive)
C[C@@H](C[N+](C)(C)C)OC(N)=O	inactive	–
Cc1oc(-c2ccccc2)cc1C(=O)Nc1ccc(N(C)C)cc1	5.62 µM (active)	–
c1ccc(SC(Sc2ccccc2)c2ccc3c(c2)OCO3)cc1	0.0316 µM (active)	–
COc1ccccc1CN1CC[C@@]2(CCCN(C(=O)c3ccco3)C2)C1	inactive	–
C#CCCCO/N=C1/C[C@@H](O)[C@@H](O)[C@@H]2[C@@H]3C(=O)N([C@@H](C)c4ccccc4)C(=O)[C@H]3CC[C@@H]12	–	-27.9% [at 11.4 µM] (inactive)
NCC(=O)Nc1ccc(Cl)cc1C(=O)c1ccc[nH]1	–	-10.9% [at 11.4 µM] (inactive)
CC(=O)COC(=O)CCc1nc2ccccc2[nH]c1=O	11.2 µM (active)	–
C=CC(=O)NC(C)(C)Cc1ccccc1	14.1 µM (active)	–
C[C@@H]1C[C@H](OC(=O)c2ccccc2O)CC(C)(C)C1	10 µM (active)	–
COc1ccc(O[C@H]2C=C[C@@H](c3ccccc3)O[C@H]2CO/N=C2/c3cc(OC)ccc3O[C@@H](c3cccc(OC)c3)[C@H]2O)cc1	0.501 µM (active)	–
NC(=O)c1nn(-c2ccccc2)c(=O)cc1O	inactive	–
COc1ccc(-c2nc3cnc(N(C)C)nc3n(CCc3ccccc3)c2=O)cc1	inactive	–
NCCNS(=O)(=O)c1ccc(N)cc1	–	-4.78% [at 11.4 µM] (inactive)
COc1ccccc1CNc1ccnc(-c2c(C)noc2C)n1	1 µM (active)	–
CN(C)c1nc(-c2ccccc2C(F)(F)F)nc2ccccc12	inactive	–
N#Cc1ccc(CN2CCC3(CC2)CCN(C(=O)c2cc(C(F)(F)F)cc(C(F)(F)F)c2)CC3)cc1	inactive	–
